Results taken from PubChem BioAssay AID463173 (ICCB-Longwood Screening Facility, Harvard Medical School, 2010).
The whole screen tested about 52,000 compounds, of which about 4,300 (8.3%) were called active. The entries come from a sample that favours actives as a whole. Values without a mark were called inactive. Rule as the data show it: active = survival mostly below about 52% (no sharp cut-off); inactive = mostly above about 56%.

tested on: DeltatarO mutant; assay: S. aureus survival, RN4220 and DeltatarO strains – OD600, teichoic acid synthesis inhibitors, primary screen (AID 463173); settings: S. aureus RN4220 wild type/DeltatarO growth, OD600, 18 h, hits give low values, screened at 18.75 µg/mL (by protocol)

| Compound | survival |
| --- | --- |
| O=C(NCCc1ccccc1)c1ccc(CS(=O)Cc2ccc(Cl)cc2)o1 (stereo unspecified) | 74% |
| CCOc1ccc(-n2c(=O)c3c(C)c(C(=O)N(C)C)sc3n(Cc3cc(C)ccc3C)c2=O)cc1 | 0% (active) |
| CCc1ccc(CNC(=O)Cn2c(-c3cccs3)cc3cc(F)ccc32)cc1 | 119% |
| CCOC(=O)c1c(NC(=O)c2ccc(C)c(C)c2)sc2c1CCCCC2 | 2% (active) |
| Clc1cccc(-n2ncc3c(N4CCN(Cc5ccccc5)CC4)ncnc32)c1 | 25% (active) |
| O=C(NC1CCCCC1)NC1CCN(Cc2nnnn2Cc2ccc(F)cc2)CC1 | 88% |
| OCc1nc2ccccc2n1Cc1c(F)cccc1Cl | 99% |
| CC(C)(C)C(=O)NCCc1nc2ccccc2n1CCCCOc1ccccc1 | 41% (active) |
| O=S(=O)(Nc1ccc2nc[nH]c2c1)c1ccccc1 | 95% |
| Cc1ccc(S(=O)(=O)CCC(=O)N2CCN(c3nc4c(C)c(Cl)ccc4s3)CC2)cc1 | 72% |
| Cc1cccc(C(=O)N(Cc2ccco2)Cc2ccccc2F)c1 | 102% |
| COc1ccc(OCC(=O)Nc2nnc(S(=O)(=O)N3CCc4ccccc43)s2)cc1 | 70% |
| COCCNc1ccc(-c2nc(-c3ccco3)no2)cc1[N+](=O)[O-] | 54% |
| CCN(c1ccccc1)S(=O)(=O)c1nnc(NC(=O)COc2ccc(OC)cc2)s1 | 55% |
| COc1cccc(Cn2c(NCc3ccc(C)cc3)nc3c2c(=O)n(C)c(=O)n3C)c1 | 79% |
| O=C(CCNS(=O)(=O)c1cccc2nonc12)Nc1ccc(F)cc1 | 45% (active) |
| COc1ccc(/C=C(\C#N)c2nc(-c3cc(Cl)ccc3OC)cs2)cc1 | 91% |
| COC(=O)c1sccc1S(=O)(=O)N(CC(=O)Nc1ccc(C)c(F)c1)c1ccc(C)c(C)c1 | 17% (active) |
| Cc1ccc(Cn2c(CNC(=O)CCc3ccccc3)nc3cccnc32)cc1 | 97% |

| Compound | survival |
| --- | --- |
| COc1ccc(-c2cccc(NS(=O)(=O)c3cc(C)ccc3OC)c2)nn1 | 122% |
| Cc1ccc(NC(=O)N2CCc3cc(S(=O)(=O)N4CCC(C)CC4)ccc32)cc1 | 96% |
| COc1ccc(CCNC(=O)c2c(O)nc3ccccn3c2=O)cc1 | 81% |
| CCS(=O)(=O)N1CCN(Cc2ccccc2)CC1 | 72% |
| C=CCNCc1cc2cc(OCC)ccc2[nH]c1=O | 97% |
| COc1cc2c(cc1OC)C(COc1ccccc1OC)N(C(=O)COc1ccc(Cl)cc1)CC2 (stereo unspecified) | 47% (active) |
| CCN(Cc1ccccc1)C(=O)Cn1c(=O)n(-c2ccc(C)c(C)c2)c(=O)c2c(C)c(C)sc21 | 84% |
| O=C(Cc1ccc(Cl)cc1)Nc1nnc2n1CCS2 | 77% |
| COc1cccc(C(=O)Nc2c(C(=O)Nc3ccc(F)cc3)oc3ccccc23)c1OC | 60% |
| O=C(CSc1ncc2c(n1)-c1ccccc1N(Cc1ccc(F)cc1)S2(=O)=O)NCCc1ccccc1 | 94% |
| CC1=C(C(=O)N2CCN(c3ccc(Cl)cc3)CC2)C2(CCC(C)CC2)OC1=O (stereo unspecified) | 121% |
| COc1ccc(NC(=O)CN2C(=O)CCn3nc(-c4cccn4C)cc32)cc1 | 81% |
| Cc1ccc(C(=O)Nc2nnc(S(=O)(=O)N(C)Cc3ccc(Cl)cc3)s2)cc1 | 99% |
| Cc1ccc(NC(=O)C(Cc2ccccc2)NS(=O)(=O)c2cccs2)cc1Cl (stereo unspecified) | 90% |
| Cc1cc(C)cc(NC(=O)CSc2nc3nccnc3c(=O)n2CCc2c[nH]c3ccccc23)c1 | 38% (active) |
| CCCn1c(SCc2nc(-c3ccc(OC)cc3OC)no2)nnc1-c1ccc(Cl)cc1 | 53% |
| Cc1ccc(CN2CCSc3ccc(C(=O)N4CCN(c5cccc(C)c5C)CC4)cc32)cc1 | 27% (active) |
| CCC(C)NC(=O)c1ccc2nc(Cc3ccc(OC)cc3)oc2c1 (stereo unspecified) | 76% |
| CCc1ccccc1NC(=O)C1CCN(S(=O)(=O)c2ccccc2)CC1 | 56% |

| Compound | survival |
| --- | --- |
| CCc1ccc(-n2nc3ccc(NC(=O)c4cc(Cl)c(OC)c(Cl)c4)cc3n2)cc1 | 83% |
| Clc1cccc(-n2ncc3c(NCCc4ccccc4)ncnc32)c1 | 94% |
| CCN(CC)CCNC(=O)c1c(C)oc2ncnc(N3CCOCC3)c12 | 130% |
| Cc1ccc2c(CC(=O)Nc3c(C(=O)c4ccc(F)cc4)oc4ccccc34)coc2c1 | 60% |
| COc1cc(OC)cc(C(=O)Nc2ccc3nc(N4CCCCC4)cc(C)c3c2)c1 | 31% (active) |
| O=C(CCCCCn1c(=O)[nH]c2ccsc2c1=O)NCc1ccccc1 | 89% |
| COc1ccccc1/C=C/c1nc(C#N)c(NC(C)c2ccccc2)o1 (stereo unspecified) | 70% |
| Cc1cc2oc(C(=O)Nc3cccc(-c4nc5ccccc5o4)c3)c(C)c2cc1C | 74% |
| O=C(NCCc1ccccc1)c1cc(-c2ccc(Cl)c(Cl)c2)on1 | 57% |
| O=C1c2ccc(-c3ccc4c(c3)C(=O)N(CCO)C4=O)cc2C(=O)N1CCO | 87% |
| COCCN1C(=O)c2oc3cc(C)cc(C)c3c(=O)c2C1c1cccc(O)c1 (stereo unspecified) | 71% |
| CCOC(=O)c1c(C)oc2nc(C)nc(NCC3CCN(Cc4ccc(F)cc4)CC3)c12 | 102% |
| CCC(CC)C(=O)Nc1nnc(S(=O)(=O)N2c3ccccc3CC2C)s1 (stereo unspecified) | 61% |
| Cc1cccc(NC(=O)CSc2nc3n[nH]c(C)c3c(=N)n2-c2cccc(Cl)c2)c1 | 55% |
| CSc1nc2sc3c(c2c(=O)n1Cc1ccccc1)CCC(C(C)(C)C)C3 (stereo unspecified) | 114% |
| CCOC(=O)c1cnc2c(C(F)(F)F)cccc2c1Nc1cccc(C(=O)OC)c1 | 14% (active) |
| Cc1ccccc1Cn1c(C)c(CNCc2ccccc2)c(C(=O)O)c1C | 84% |
| O=C(Nc1cc(F)ccc1F)c1cnn2c(C(F)F)cc(-c3ccccc3)nc12 | 130% |
